Assay outcomes (PubChem BioAssay)
G9a block = G9a (human) methyltransferase inhibition. Q96KQ7. G9a H3K9 monomethylation, AlphaScreen, 2 h. Potency, µM (doses to about 102 µM), inactives show top-dose activity, negative = inhibition, usual class: inhibitors. hit rate 8.8% among 350,000; further: on the % scale 0 is the no-effect control and ±100 the full control effect; nearly all actives have a fitted effect of over 75% in size
Target sequence (Q96KQ7 913-1193 limits assumed): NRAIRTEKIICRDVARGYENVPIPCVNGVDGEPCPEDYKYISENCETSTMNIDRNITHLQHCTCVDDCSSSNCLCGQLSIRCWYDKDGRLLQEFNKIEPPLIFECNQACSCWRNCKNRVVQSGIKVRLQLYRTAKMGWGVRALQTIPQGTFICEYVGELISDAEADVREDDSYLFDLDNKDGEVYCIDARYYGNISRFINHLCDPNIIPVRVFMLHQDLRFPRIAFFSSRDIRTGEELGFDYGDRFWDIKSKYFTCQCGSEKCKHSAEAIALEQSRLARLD
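Enzyme 20 nM + cpd, 15 min RT; add b-H3K9 pep 500 nM / SAM 20 uM; 2 h RT; anti-H3K9me1 Ab 0.5 ug/mL + SA donor / anti-rabbit acceptor beads 20 ug/mL each, 10 min; AlphaScreen read.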
HP1b binding inh = HP1-beta chromodomain-methylated histone interaction inhibition; AlphaScreen HP1-beta / biotin-H3K9me3 peptide binding; hit rate 0.56% among 390,000; P83916; Potency, µM (doses to about 114 µM), without a hit: at the top dose activity change, negative = inhibition, most hits filed as inhibitors; further: nearly all actives have a fitted effect of over 70% in size
Target sequence (P83916 whole entry, looked up): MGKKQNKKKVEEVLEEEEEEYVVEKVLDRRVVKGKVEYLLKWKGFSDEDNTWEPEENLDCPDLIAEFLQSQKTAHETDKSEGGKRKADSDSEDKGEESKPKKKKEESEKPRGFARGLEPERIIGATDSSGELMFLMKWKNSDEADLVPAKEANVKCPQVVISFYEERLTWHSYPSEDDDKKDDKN
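HP1-beta protein (50 nM final) preincubated 30 min at room temperature with biotinylated H3(1-18)K9me3 peptide (50 nM) in PBS pH 7.4, 0.01% Tween-20, then compound added for 30 min. AlphaScreen streptavidin donor/nickel chelate acceptor beads (10 ug/mL final), 30 min dark, luminescence read.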
JMJD2A Tudor = inhibitors of human JMJD2A Tudor domain; hit rate 4.4% among 390,000; AlphaScreen JMJD2A-Tudor / H3K4me3 peptide binding; Potency, µM (doses to about 114 µM), for inactives: top-dose activity change, negative = inhibition, most hits filed as inhibitors; O75164; further: on the % scale 0 is the no-effect control and ±100 the full control effect; nearly all actives have a fitted effect of over 50% in size
L3MBTL1 block = inhibitors of human L3MBTL1; AlphaScreen L3MBTL1–H3K9me1 peptide binding; Potency, µM (titrated, usually from 57.1 µM), for the others: top-dose activity, negative = inhibition, hits mostly inhibitors; hit rate 0.66% among 230,000; AID 485360; further: on the % scale 0 is the no-effect control and ±100 the full control effect; nearly all actives have a fitted effect of over 60% in size
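AlphaScreen proximity signal between nickel-chelate acceptor and streptavidin donor beads (final 10 ug/mL) reports binding of 50 nM L3MBTL1 to 75 nM biotin-H3 K9me1 peptide; complex incubated with compounds 30 min at room temperature; cefsulodin titration as control.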
Sfp inh = Sfp phosphopantetheinyl transferase inhibition. AID 1490. Biochemical Sfp PPTase activity, qHTS. Potency, µM, for the others: largest response in the series, negative = inhibition, actives largely listed as inhibitors. Q9F4F7. hit rate 3.5% among 310,000;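 further: the enzyme is Sfp with the accession as filed and its product quenches rhodamine fluorescence; 0% = enzyme reaction without inhibitor and -100% = no enzyme wells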
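Reaction rates are the 30-min fluorescence difference (ex 525, em 598 nm) in wells containing 15 nM Sfp, 5 uM rhodamine-CoA and 12.5 uM BHQ-2-YbbR at pH 7.6 with 10 mM MgCl2.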
BAZ2B inh = inhibitors of human BAZ2B bromodomain | AID 504333 | AlphaScreen BAZ2B-H3K14Ac peptide displacement | Q9UIF8 | Potency, µM (doses to about 114 µM), without a hit: top-dose activity change, negative = inhibition, actives largely listed as inhibitors | hit rate 4.4% among 360,000; further: on the % scale 0 is the no-effect control and ±100 the full control effect; nearly all actives have a fitted effect of over 60% in size
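Complex of BAZ2B and biotin-H3K14Ac (50 nM apiece) forms over 30 min at RT, then faces library compounds up to 110 uM for another 30 min; AlphaScreen beads added, 20 min dark incubation, luminescence read.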
* marks the source's active call; other numbers are inactive results; ? = inconclusive; / = no result given; [ ] = dose if it differs, or a comment. A selection: hits, their analogues and other compounds. The true share with any hit is near 12%. The call rests on the fitted dose curve; in most records, active means well fitted curve in the direction sought with a large enough effect; inconclusive means small, poorly fitted or top-dose-only effect, or another doubt; inactive means no such curve, though single readings can be large; an effect the other way counts as inactive or inconclusive. Potency means the concentration at half of the fitted maximal effect.

SMILES | G9a block | HP1b binding inh | JMJD2A Tudor | L3MBTL1 block | Sfp inh | BAZ2B inh
COc1cc(NC(C)CCCN)c2ncccc2c1 (stereo unspecified) | 12.6µM* | -5.8% | ? | -10.4% | 2.1% | 56.2µM*
CCc1nnc(NC(=O)c2cc(-c3ccc(C)o3)nc3ccccc23)s1 | ? | 8.3% | 89.1µM* | -8.3% | / | -20.1%
Nc1ccc2c(c1)N1CCN=C1S2 | 7.08µM* | -15.6% | -17.3% | -0.1% | 4.5% | -5.7%
O=C(CCCCn1c(=S)[nH]c2ccsc2c1=O)NCc1ccco1 | 22.4µM* | -14.7% | 25.1µM* | -4.8% | ? | -31.9%
CCCc1nc(SCC(=O)c2ccc(OC)cc2)c2ccccc2n1 | ? | 63.7% | 90.8% | / | 79.4µM* | -2.5%
Cc1ccc(C2CCN(C(=O)Nc3ccc(Cl)c(Cl)c3)C2)cc1 (stereo unspecified) | 17.8%[59 µM] | 46.5% | 2.9% | / | / | 11.4%
O=C(NC(=S)Nc1ccc(N2CCCCC2)cc1)c1ccc2c(c1)OCCO2 | ? | ? | ? | -0.6% | -20.2% | 10µM*
C/C(=N/Nc1ccnc2cc(Cl)ccc12)c1ccc(N)cc1 | 1.78µM* | -8.1% | ? | -14.9% | / | 44.7µM*
CCN(CCCNC(=O)C1CCN(S(=O)(=O)N2CCC3(CC2)OCCO3)CC1)c1ccccc1 | ? | 11.6% | -25.3% | -2.9% | 14.3% | -27.3%
Cc1ccc(S(=O)(=O)NC(N)=NCCC[C@@H](N)C(=O)Nc2cc(C(F)(F)F)ccc2Cl)cc1 | / | / | -25.3% | / | / | /
CN1C(=O)c2c(sc3c2CCCC3)NC1c1ccccc1O (stereo unspecified) | ? | / | / | -0.8%[11.4 µM] | 39.8µM* | -28.1%
Cc1nn2c(=O)cc(COC(=O)c3ccc(NC(=O)CCc4ccccc4)cc3)nc2s1 | 1.6%[59 µM] | 3.2% | ? | / | / | -6.8%
COc1ccc(-c2nc(SCC(=O)Nc3ccc4c(c3)OCCO4)c(-c3ccccc3)[nH]2)cc1 | -11.7%[59 µM] | 18.2% | -23.6% | / | / | -1.7%
O=C(Cc1c(F)cccc1Cl)NNC(=S)Nc1ccc(S(=O)(=O)Nc2ncccn2)cc1 | 28.2µM* | 41.1% | -17.7% | / | 11.3% | -3.9%
CCOc1ccc(NC(=O)Cn2c(=O)n(Cc3ccccc3)c(=O)c3sc4ccccc4c32)cc1 | -1.1%[59 µM] | 61.0% | 6.3% | / | / | 4.7%
CCOc1ccc2nc(NC(=O)c3ccc(OCC4CCCO4)cc3)sc2c1 (stereo unspecified) | 44.7µM* | 24.8% | -1.7% | 3.6% | ? | 13.7%
O=[N+]([O-])c1ccccc1/C=C/C=N/n1c(-c2ccccc2)n[nH]c1=S | 3.16µM* | ? | 56.2µM* | -0.8% | -17.7% | ?
CCOc1ccc(CNC(=O)Cc2ccc(NC(=O)N3CCSc4ncccc43)cc2)cc1 | -5.8%[59 µM] | 24.8% | -8.3% | / | / | -16.5%
CCC1OC(=O)C(C)[C@@H](O[C@H]2C[C@@](C)(OC)C(O)C(C)O2)C(C)[C@@H](O[C@@H]2OC(C)CC(N(C)C)C2O)[C@@](C)(O)CC(C)CN(C)C(C)C(O)[C@]1(C)O (stereo partly specified) | 9.0%[2.33 µM] | / | / | / | 28.4% | /
CCOC(=O)c1c(NC(=O)C2=C(C)NC(=S)NC2c2ccc(F)cc2)sc(C)c1C (stereo unspecified) | 21.7%[59 µM] | -7.6% | -34.3% | -0.8% | -11.0% | -4.5%
Cn1c(-c2nc(-c3ccccc3)cs2)nc2ccccc21 | / | / | / | / | 44.7µM* | /
Oc1ccc(-c2nc(-c3ccc(O)c(O)c3)cs2)cc1 | 8.91µM* | ? | 50.1µM* | -27.5% | 79.4µM* | ?
CN1CCN(c2ncnc3ccc(-c4ccccc4C(F)(F)F)cc23)CC1 | -4.0%[0.501 µM] | / | / | / | ? | /
N#CN1CCC(NC(=O)c2cccc(F)c2)CC1 | / | / | -12.3% | / | / | /
COc1ccc(Cc2[nH]n3c(=O)cc(C(C)C)nc3c2-c2ccccc2)cc1 | -28.4% | 32.8% | -17.4% | 4.6% | 12.7% | -4.6%
O=C1Nc2ccccc2C(=O)C1(Cl)Cc1ccccc1 (stereo unspecified) | ? | ? | 50.1µM* | 8.6% | 17.8µM* | 79.4µM*
CCNc1ncc2nc(-c3ccc(OC)cc3)c(=O)n(Cc3cccc(OC)c3)c2n1 | 7.4%[12.7 µM] | / | / | / | 33.6% | /
